Compound activity from PubChem.
TRPV1 ag: HTS Assay for Compounds that Act as Agonists of the Vanilloid Receptor 1. TRPV1-expressing cells, Fluo-8 calcium influx, agonist mode. Transient receptor potential cation channel subfamily V member 1 (Homo sapiens), Q8NER1. activation, % at 8.33 µM. 320,000 compounds, 0.19% hits. AID 540275, 2011; in the data active means activation above about 80%; inconclusive means between about 30% and that limit; further: 0% is about no effect
Target sequence (Q8NER1 whole entry, looked up): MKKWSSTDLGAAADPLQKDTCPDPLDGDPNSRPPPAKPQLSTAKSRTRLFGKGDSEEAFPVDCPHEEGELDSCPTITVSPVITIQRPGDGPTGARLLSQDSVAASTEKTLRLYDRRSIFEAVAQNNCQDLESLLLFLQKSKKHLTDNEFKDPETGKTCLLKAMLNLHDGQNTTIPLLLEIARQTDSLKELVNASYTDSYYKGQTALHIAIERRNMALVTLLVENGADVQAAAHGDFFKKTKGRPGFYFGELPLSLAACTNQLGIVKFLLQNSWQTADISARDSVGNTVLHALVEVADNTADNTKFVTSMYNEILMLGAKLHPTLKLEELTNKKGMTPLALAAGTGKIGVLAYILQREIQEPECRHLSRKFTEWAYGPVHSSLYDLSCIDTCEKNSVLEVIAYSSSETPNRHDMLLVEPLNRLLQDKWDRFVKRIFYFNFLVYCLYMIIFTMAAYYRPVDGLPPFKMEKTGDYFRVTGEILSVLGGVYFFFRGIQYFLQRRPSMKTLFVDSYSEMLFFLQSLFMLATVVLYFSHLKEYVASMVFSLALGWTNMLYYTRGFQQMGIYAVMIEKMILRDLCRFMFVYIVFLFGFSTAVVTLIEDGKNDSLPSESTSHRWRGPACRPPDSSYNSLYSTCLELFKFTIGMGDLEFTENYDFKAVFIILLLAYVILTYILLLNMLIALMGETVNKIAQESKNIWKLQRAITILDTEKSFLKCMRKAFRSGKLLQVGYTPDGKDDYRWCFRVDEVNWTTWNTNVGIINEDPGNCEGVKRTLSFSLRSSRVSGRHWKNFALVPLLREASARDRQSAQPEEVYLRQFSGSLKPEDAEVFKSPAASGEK
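TRPV1-expressing cells were cultured overnight at 35.5C and loaded with Fluo-8 calcium dye for 40 to 90 min at room temperature. After a 10 s baseline, compound was added and calcium influx was read kinetically for 3 min (ex 480/em 520 nm).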
AT treatment: qHTS Assay for Identifying a Potential Treatment of Ataxia-Telangiectasia; F2112 A-T fibroblasts, KAP-1 phosphorylation AlphaLISA; neocarzinostatin DNA damage 30 min before lysis; Potency, µM (series often up to 57.5 µM), for the others: at the top dose activation, usual class: activators; 320,000 compounds, 0.19% hits; AID 485349, 2010; further: potency means the concentration at half of the fitted maximal effect; % of control where 0% means no effect; nearly all actives have a fitted effect of over 45% in size
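ATM-like activity read as KAP-1 phosphorylation via AlphaLISA donor/acceptor antibody pairs after lysis and 6 hr at 25C. Cells were ATM-null patient fibroblasts (F2112, hTERT), dosed 60 min, then exposed to the DSB inducer NCS for 30 min.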
TRPV1 PAM: HTS Assay for Compounds that Act as Potentiators of the Vanilloid Receptor 1. potentiation, % at 8.33 µM. TRPV1-expressing cells, Fluo-8 calcium influx, capsaicin EC20 potentiation. Transient receptor potential cation channel subfamily V member 1 (Homo sapiens), Q8NER1. 320,000 compounds, 0.02% hits; in the data active means potentiation above about 80%; inconclusive means between about 30% and that limit; further: 0% is about no effect
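Fluo-8 calcium influx in TRPV1-expressing cells, kinetic read (ex 480/em 520 nm). Compound added and read 3 min for agonist activity, followed by capsaicin at EC20 final and 2 min further read for enhancement.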
IMPase Li cell: qHTS Assay for Identifying the Cell-Membrane Permeable IMPase Inhibitors: Potentiation with Lithium | 210,000 compounds, 0.35% hits | AID 1457, 2008 | CHO-M1 cells, IP1 TR-FRET (IP-One), carbachol + lithium | Potency, µM (titrated, usually from 59.4 µM), without a hit: at the top dose activity, negative = IMPase inhibition, usual class: inhibitors;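 further: IP1 builds up when IMPase is blocked and the TR-FRET signal falls; potency means the concentration at half of the fitted maximal effect; plate controls were basal vehicle for no effect and high inhibitor control for full effect; nearly all actives have a fitted effect of over 50% in size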
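Lithium-sensitised IP1 accumulation assay; M1-expressing CHO cells treated 30 min at 37C with compound. Competitive antibody detection by time-resolved FRET followed a 10 min room-temperature lysis step.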
The depositor's hits bear a star; ? = inconclusive; . = no result given; [ ] = another dose, or the depositor's remark. Only some compounds are listed: those with a hit (about 0.55% of all), similar ones and a draw of the others. Unless noted, the call rests on the fitted dose curve; in most records, active means well fitted curve in the direction sought with a large enough effect; inconclusive means small, poorly fitted or top-dose-only effect, or another doubt; inactive means no such curve, though single readings can be large; an effect the other way counts as inactive or inconclusive.

SMILES	TRPV1 ag	AT treatment	TRPV1 PAM	IMPase Li cell
COc1ccc(C)cc1NC(=O)N1CCCc2ccccc21	16.0	13.9%	-10.8	25.1µM*
O=C(O)CN1C(=O)/C(=C/c2cccc(Cl)c2)Oc2ccccc21	3.7	5.01µM*	-11.3	.
CCOc1ccc(N(CC(=O)Nc2cc(C)ccc2C)S(=O)(=O)c2c(C)[nH]c(=O)[nH]c2=O)cc1	1.0	28.2µM*	-2.0	.
N#CC1=C2SCN(Cc3ccccc3)CN2C(=O)CC1c1cccs1 (centres undefined)	.	22.4%	.	11.2µM*
COc1cc(/C=N/n2c(-c3ccccc3)n[nH]c2=S)cc(OC)c1O	2.4	-7.2%	-1.1	.
Clc1ccccc1Cn1nnc(-c2ccccc2)n1	0.8	22.4µM*	0.8	-2.8%
COC(=O)c1c(NC(=O)c2nc3nc(C)cc(C(F)F)n3n2)sc2c1CCC2	-1.9	-6.3%	91.1*	9.6%[38.3 µM]
COc1ccc(-c2cn3c(C)c(C(=O)Nc4ccncc4)sc3n2)cc1	-1.2	-4.7%	5.3	5.62µM*
Cc1ccccc1-n1c(SCC(N)=O)nc2sc(-c3ccccc3)cc2c1=O	1.1	2.7%	?	10.0%[38.3 µM]
O=C(Nc1cc(-c2nc3ccccc3s2)ccc1Cl)c1ccc2c(c1)OCO2	19.0	0.5%	-6.0	?
Cc1cc(NC(=O)CSc2ccc(-c3nc4cc(C)c(C)cc4[nH]3)cn2)no1	-4.9	6.5%	-0.2	11.2µM*
COc1ccc(CC(=O)Nc2ccc(S(=O)(=O)N3CCCC3)cc2)cc1OC	.	-9.6%	.	.
CC(=O)/C(N=Nc1nc2c([nH]1)c(=O)n(C)c(=O)n2C)=C(\C)O	-1.9	7.08µM*	3.8	.
O=C(CCSc1nnc2ccccn12)Nc1ccc(F)cc1	-1.1	-1.3%	4.1	20.6%[38.3 µM]
Cc1cc(C(F)(F)F)c2c(N)c(C(=O)Nc3cc(C)on3)sc2n1	-2.1	-2.8%	3.9	11.2µM*
Cc1ccccc1-n1c(SCC(=O)NC(N)=O)nc2sc(-c3ccccc3)cc2c1=O	4.3	0.9%	3.7	11.2µM*
CCC(=O)NC1Cc2ccccc2C(c2ccccc2)C1 (centres undefined)	.	.	.	4.1%
COC(=O)c1ccc(Oc2c(C)oc3c(CN4CCN(C)CC4)c(O)ccc3c2=O)cc1	-4.4	15.5%	-0.1	12.6µM*
Nc1c(C(=O)Nc2nc3ccccc3s2)sc2nc(-c3cccs3)ccc12	-1.9	15.8µM*	-8.1	11.2µM*
CC(C)CNC(=O)C1CCN(c2ccc(S(=O)(=O)N3CCOCC3)cc2Cl)CC1	-1.7	5.8%	-39.9	0.4%[38.3 µM]
CCOC(=O)C(=O)Nc1nnc(Cc2ccc(OC)c(OC)c2)s1	-6.5	28.2µM*	8.7	6.9%
COc1ccc2c(C)cc(SCC(=O)Nc3ncc(Cl)cc3Cl)nc2c1	-0.2	5.2%	15.5	12.6µM*
Cc1ccc(Cn2c(=N)c(C(=O)NCC3CCCO3)cc3c(=O)n4ccccc4nc32)cc1 (centres undefined)	?	3.5%	-3.4	.
O=C1C(CSCc2ccccc2)NC(=S)N1c1ccccc1 (centres undefined)	3.5	35.5µM*	11.4	.
NS(=O)(=O)Nc1c(Br)cc(Br)c2cccnc12	2.0	.	-6.0	.
SMILES	TRPV1 ag	AT treatment	TRPV1 PAM	IMPase Li cell
O=C1C=CC(=O)C2=C1C1c3ccccc3C2c2ccccc21	.	.	.	14.5%
Oc1cc(CN2COc3ccccc32)c(O)cc1CNC1CCCCC1	.	.	.	-4.8%
CN1CCN(CC#CCC(O)(c2ccccc2)c2ccccc2)CC1	2.1	39.8µM*	9.9	.
CN(C)c1ccc(/C=C(\C#N)C(=O)c2ccccc2)cc1	83.7*	5.0%	22.2	.
Cc1cc(C(F)F)n2nc(C(=O)Nc3sc4c(c3C(N)=O)CCC4)nc2n1	-4.6	-8.7%	-15.3	6.8%
Cc1cccc(NC(=O)CSc2nc(-c3ccccc3)c(C#N)c(=O)[nH]2)c1C	3.9	4.0%	20.8	10µM*
